# Screens: PubChem BioAssay, The Scripps Research Institute Molecular Screening Center
# Rows were chosen to be rich in hits. Some 2.2% of all compounds tested hit in one or more screens of this group.
# CHRM4 antagonist – antagonists of human muscarinic M4 receptor (CHRM4); inhibition, % at 3 µM; 360,000 compounds, 0.73% hits; CHO-hM4 cells, ACh EC80, Fluo-8 calcium fluorescence;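 active = inhibition above its plate's cutoff, the mean inhibition of sample wells plus 3 SD, cut at about 27% in these data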
# Target sequence (P08173 whole entry, looked up): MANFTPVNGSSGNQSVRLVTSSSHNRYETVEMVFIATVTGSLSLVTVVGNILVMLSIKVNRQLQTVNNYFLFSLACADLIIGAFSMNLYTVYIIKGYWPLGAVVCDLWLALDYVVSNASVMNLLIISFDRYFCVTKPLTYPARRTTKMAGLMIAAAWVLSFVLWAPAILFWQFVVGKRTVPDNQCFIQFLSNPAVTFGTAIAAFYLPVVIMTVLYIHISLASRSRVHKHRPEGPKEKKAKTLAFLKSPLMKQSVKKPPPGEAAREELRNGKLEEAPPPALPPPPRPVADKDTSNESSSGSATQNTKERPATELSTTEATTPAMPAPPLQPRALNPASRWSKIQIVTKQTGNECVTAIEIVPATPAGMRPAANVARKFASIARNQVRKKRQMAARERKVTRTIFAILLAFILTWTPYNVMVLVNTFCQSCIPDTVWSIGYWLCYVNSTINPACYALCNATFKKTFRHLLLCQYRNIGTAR
# CHRM4 PAM – CHRM4 positive allosteric modulation. P08173. CHO-K1 hM4/Gqi5, Fluo-8 calcium fluorescence, ACh EC20; 0% = ACh EC20, 100% = maximal ACh. activation, % at 3 µM. 360,000 compounds, 0.4% hits;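 active = activation above its plate's cutoff, the mean activation of sample wells plus 3 SD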
# M4 ag – agonists of human muscarinic M4 receptor (CHRM4). P08173. CHO-K1 hM4/Gqi5, Fluo-8 calcium fluorescence; vehicle 0%, full acetylcholine response 100%. activation, % at 3 µM. 360,000 compounds, 0.14% hits;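 active = activation above the run mean over all test wells plus 3 SD, cut at about 32% in these data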;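 also: peak over basal fluorescence ratio per well then scaled between controls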
# M1 antag – blocks human M1 muscarinic receptor; CHO-K1 hM1, Fluo-8 calcium fluorescence, ACh EC80 antagonist; P11229; AID 588852; 360,000 compounds, 1.3% hits; inhibition, % at 3 µM;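 active = percent inhibition above its own plate's cutoff, namely the mean of that plate's compound wells plus 3 SD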;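 also: peak over basal fluorescence ratio during 140 s after agonist addition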
# CHRM1 agonist – activates human CHRM1 receptor. P11229. CHO-K1 hM1, Fluo-8 calcium fluorescence, agonist mode; 0% DMSO, 100% acetylcholine EC100. activation, % at 3 µM. 360,000 compounds, 0.33% hits. AID 588814;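 active = activation above the run's mean compound activation plus 3 SD, cut at about 16% in these data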;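 also: peak over basal fluorescence ratio within a 140 s kinetic read after compound addition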
# M1 PAM – potentiates human M1 receptor response to acetylcholine. P11229. CHO-K1 hM1, Fluo-8 calcium fluorescence, ACh EC20; 0% = ACh EC20, 100% = maximal ACh. activation, % at 3 µM. 360,000 compounds, 0.088% hits. AID 588819; in the data active = activation above about 19%, passing the limit was not always enough
# Numbers stand for hits; – = inactive; ! = not confirmed by another sample.
SMILES,CHRM4 antagonist,CHRM4 PAM,M4 ag,M1 antag,CHRM1 agonist,M1 PAM
COCCN(CCNC(=O)c1ccc(NC2=NC3CS(=O)(=O)CC3S2)cc1)Cc1ccco1 (configuration not stated),–,–,–,–,–,–
CCC(=O)c1ccc(OCC(=O)Nc2nc(-c3cccnc3)cs2)cc1,–,–,–,27,–,–
CSc1nc(-c2ccc(Cl)cc2)c(C#N)c(=O)n1C,–,20,–,–,–,–
Cc1cc(C(C)(C)C)cc(C)c1C[n+]1ccc2ccccc2c1,29,–,–,–,–,–
CN1CCN(C2=Cc3ccccc3Sc3cc(F)ccc32)CC1,–,–,–,79.8,–,–
CC(=O)N1CCOc2ccc(S(=O)(=O)NCC3CCC(C(=O)NCCC(C)C)CC3)cc21 (configuration not stated),–,15.5,–,–,–,–
Cc1nc2c(-c3ccccc3)c(C)nn2c(C)c1CC(=O)O,–,–,–,–,–,–
CN(C1CCCCC1)S(=O)(=O)c1ccc(S(=O)(=O)N2CCCC2)cc1,–,–,–,32,–,–
Cn1cnnc1SCC(=O)c1cccc([N+](=O)[O-])c1,–,–,–,–,–,–
Cc1cc(NC(=O)COC(=O)COc2ccc(Cl)c(C)c2)no1,–,–,–,–,–,–
CCc1nn(CC(=O)NCCCN2CCN(CC)CC2)c(=O)c2cc3occc3n12,–,–,–,–,–,24
CCCCCCCCCCOC(=O)Cn1c(COc2ccc(OC)cc2)[n+](C)c2ccccc21,32.3!,–,–,41.5!,–,–
C#Cc1cccc(Nc2nc(NCc3ccccc3OC)nc3ccsc23)c1,30,–,–,35,–,–
Clc1cccc(NCc2ccccc2)n1,–,22.1,–,–,–,–
CCN(CC)CCCNc1nc(N)c([N+](=O)[O-])c(N2CCCCCC2)n1,–,–,–,64.8,–,–
COc1ccc(CCN2C(=O)CC(Sc3ncccc3C(=O)O)C2=O)cc1OC (configuration not stated),–,32,–,–,–,–
N#Cc1ccc(-c2ccc(F)cc2)nc1Oc1ccc(Cl)c(Cl)c1,–,32.6,–,–,–,–
Cc1ccc(C(=O)Nc2nc(C(N)Cc3ccc(C(F)(F)F)cc3)cs2)cc1 (configuration not stated),–,–,36.0,–,–,–
Cc1ccccc1NC(=O)COC(=O)c1ccc(S(C)(=O)=O)c([N+](=O)[O-])c1,–,–,–,–,–,–
COc1ccc(C(=O)/C=C2/C(=O)Nc3ccccc32)cc1,–,–,–,–,–,–
O=C(CCN1C(=O)/C(=C\c2cccs2)SC1=S)Nc1ccc(C(=O)O)cc1,–,–,–,–,–,–
Cc1ccc(F)cc1CNC(=O)c1cc(COc2ccc3ncccc3c2)on1,43,–,–,39,–,–
Cc1ccc(NC(=S)N2CCN(S(=O)(=O)c3ccccc3)CC2)cc1C,–,–,–,–,–,–
Cc1ccsc1/C=N/NC(=O)c1ccc([N+](=O)[O-])cc1,–,–,–,–,–,–
O=C(Nc1ccc(Cl)cc1)Nc1ccc2c(c1)OCO2,–,–,–,36,–,–
SMILES,CHRM4 antagonist,CHRM4 PAM,M4 ag,M1 antag,CHRM1 agonist,M1 PAM
CCOc1ccccc1C(=O)OCC(=O)NCC1CCCCC1,41.9,–,–,–,–,–
CCCCN(CC)CCNC(=O)c1nn(-c2ccc(OC)cc2)c(=O)c2c1c1ccccc1n2C,–,–,–,–,–,–
CC12CCC(C(=O)O)(c3nc(C#N)c(C#N)nc31)C2(C)C (configuration not stated),–,–,–,–,–,–
COc1ccc(C(=O)C2CCCN(Cc3cn(C)nc3-c3ccccc3)C2)cc1F (configuration not stated),39.8,–,82.3,–,–,–
COCc1nnc(NC(=O)C(C)C)s1,–,–,–,–,–,–
O=C(Cc1ccc(NC2=NC3CS(=O)(=O)CC3S2)cc1)NCc1ccccc1Cl (configuration not stated),–,16,–,–,–,–
Cc1cc(C)c(C#N)c(Nc2ccc3c(c2)OCCO3)n1,–,–,–,–,–,–
CCN1C=C(Cc2ccccc2C)C2=C(C1)C(c1ccccc1C)C(C#N)=C(N)O2 (configuration not stated),–,–,–,–,–,–
COc1ccc(Cn2c(-c3ccc(OC)cc3)nc3ccccc32)cc1,–,–,–,–,–,–
Cc1onc(-c2ccccc2)c1C(=O)NC(=S)NNC(=O)c1ccccc1O,–,–,44,–,74,–
CCCCn1c(O)c(/C=C/C=C/C=Nc2ccccc2)sc1=S,–,–,–,–,–,–
O=C(CN1C(=O)COc2ccccc21)NCCN1CCC(Cc2ccccc2)CC1,28,–,–,30,–,–
OCCOCCNc1ncnc2c1c(-c1ccccc1)cn2-c1ccccc1,–,–,–,–,–,–
CC(=O)c1ccccc1Oc1cc(NN2CCCCC2)c([N+](=O)[O-])cc1[N+](=O)[O-],–,–,–,36,–,–
CCN1CCN(CC(=O)N2N=C(c3cccs3)CC2c2ccc(OC)c(OC)c2)C(=O)C1=O (configuration not stated),–,–,–,–,–,–
O=C(COC(=O)Cc1ccc(F)cc1)NCc1ccco1,–,–,–,–,–,–
CN(CC(=O)Nc1ccc(C#N)cc1)Cc1ccc(Cl)cc1,–,–,–,–,–,–
COc1ccc(-n2c(=O)[nH]cc(C(=O)N3CCc4ccccc43)c2=O)cc1,–,–,–,–,–,–
CCN(CC)CCNC(=O)c1ccc(NC(=O)c2ccc(S(=O)(=O)N3CCCC3)cc2)cc1,–,–,–,–,–,–
CCOc1ccc(NS(=O)(=O)c2ccc(C(=O)N(C)CC(=O)Nc3ccc(OC)cc3)cc2)cc1,–,–,–,–,–,–
CCN1/C(=C\c2ccc3cc(C)ccc3[n+]2CC)Sc2cc(C)c(C)cc21,–,–,–,52,–,–
O=[N+]([O-])c1ccc(O)c(/C=N/Nc2nn[nH]n2)c1,–,24.5,–,–,–,–
CCC(C)OC(=O)C1=C(C)OC23OC(N)=C(C#N)C12C(=O)c1ccccc13 (configuration not stated),–,–,–,–,–,–
Cc1ccccc1-c1nc(C#N)c(N2CCC(C)CC2)o1,–,–,–,–,–,–
Oc1ccccc1/C=N/Nc1nn[nH]n1,–,–,–,–,–,–
CCOC(=O)C1CCCN(C2=NC(=O)/C(=C/c3ccc(OC)cc3)S2)C1 (configuration not stated),–,–,–,–,–,–
